Compound activity (PubChem BioAssay)
KCNH2 WT inh: inhibitors of human wildtype KCNH2 potassium channel | Q12809 | U2OS, BacMam KCNH2, thallium flux FluxOr; active compounds read low | activity change, % at 1.84 µM | hit rate 0.37% among 340,000 | AID 720551;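 active = maximum activity change below -70%; inconclusive = maximum activity change between -70% and -50%; inactive = maximum activity change above -50%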
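U2OS cells transduced with wild-type KCNH2 virus are loaded with FluxOr dye for 45 min, and thallium flux is measured in kinetic reads before and after stimulation buffer. Rate constants are normalized to DMSO controls.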
CtBP-E1A blk: inhibitors of CtBP/E1A interaction | AlphaScreen GST-E1A/His-CtBP binding, 1536-well; active compounds read low | activity change, % (test concentration not listed) | hit rate 0.49% among 340,000 | AID 651724
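AlphaScreen with 125 nM GST-E1A and 125 nM His-CtBP (5X stocks) in Tris pH 8.0, 300 mM NaCl, BSA, Tween 20, TCEP. Compounds preincubated 2 h at 37 deg C, then glutathione donor/nickel acceptor beads added for 1 h at 37 deg C in dark.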
KCNH2 3.1 block: KCNH2 3.1 (human) potassium channel inhibition. U2OS KCNH2 3.1, thallium flux FluxOr; active compounds read low. activity change, % (tested at about 1.8 µM). hit rate 0.95% among 340,000. AID 720553;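 active = maximum activity change below -70%; inconclusive = maximum activity change from -70% to -50%; inactive = maximum activity change above -50%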;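 also: thallium influx rate constant from kinetic fluorescence after stimulation buffer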
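Measured as rate of thallium-driven FluxOr signal in transduced U2OS cells carrying the 3.1 channel, read kinetically for 2 min upon stimulation; values are rate constants scaled to DMSO control wells.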
KDM4E inh: inhibitors of human JMJD2E histone demethylase. B2RXH2. JMJD2E catalytic domain, FDH-coupled NADH fluorescence (FDH is formaldehyde dehydrogenase). Potency, µM (series often up to 57.1 µM), without a hit: at the highest dose activity change, negative = inhibition, usual class: inhibitors. hit rate 1.6% among 230,000. AID 2147; active = well fitted inhibition curve with a large enough effect, not every such curve was filed as active; inconclusive = small, poorly fitted or top-dose-only effect, or another doubt; inactive = no such curve, though single readings can be large or run the other way;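 also: potency is read from the fitted curve at half-maximal effect; 0% = wells with enzyme and -100% = buffer wells without enzyme; nearly all actives have a fitted effect of over 50% in size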
Target sequence (B2RXH2 1-337 limits assumed): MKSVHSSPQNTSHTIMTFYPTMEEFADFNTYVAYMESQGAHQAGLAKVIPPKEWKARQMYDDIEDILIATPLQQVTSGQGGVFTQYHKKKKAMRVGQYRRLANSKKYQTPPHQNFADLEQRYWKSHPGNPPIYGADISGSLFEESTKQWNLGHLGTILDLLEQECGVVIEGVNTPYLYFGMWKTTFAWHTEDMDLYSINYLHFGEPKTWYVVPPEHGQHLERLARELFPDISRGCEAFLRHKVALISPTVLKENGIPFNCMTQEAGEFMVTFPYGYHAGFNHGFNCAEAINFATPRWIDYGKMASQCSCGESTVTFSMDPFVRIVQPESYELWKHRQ
Six1-Eya2 blk: inhibitors of human Six1/Eya2 interaction; Q15475+O00167; AlphaScreen GST-Six1/His-Eya2 binding, biochemical; active compounds read low; activity change, % (test concentration not listed); hit rate 0.56% among 360,000
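Compounds are tested against tagged Six1 and Eya2 proteins bridged by glutathione donor and nickel acceptor beads; after a one-hour incubation at 37 °C without light, AlphaScreen emission is recorded.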
* marks the source's active call; other numbers are inactive results; ? = inconclusive; nt = not tested or not shown. Shown are actives, neighbours in structure and some others; about 2% of the full set was active somewhere. Rule as the data show it, unless noted: active = activity change below about -65%; inconclusive = mostly about -30% to -63%; inactive = weaker than that. Unless noted, % is scaled to controls: 0 for no effect and ±100 for the full control effect.

SMILES	KCNH2 WT inh	CtBP-E1A blk	KCNH2 3.1 block	KDM4E inh	Six1-Eya2 blk
CNS(=O)(=O)c1cc(C(=O)NCc2ccco2)ccc1Cl	-13.4	21.0	-5.7	4.0%	-69.0*
COc1cccc(CNc2cccc3cccnc23)c1O	-4.1	-16.0	-2.1	-2.0%	-13.6
COc1cccc(CN2CCN(Cc3cc4ccccc4o3)CC2CCO)c1 (stereo not given)	8.8	20.4	-12.4	nt	0.8
O=C(CNC(=S)N(CCCN1CCOCC1)Cc1cccs1)NCc1ccc(Cl)cc1	-83.7*	nt	-83.0*	nt	1.5
O=C(NCCCn1ccnc1)/C(=C/c1ccco1)NC(=O)c1ccccc1	-41.9	-8.7	-36.6	nt	-15.7
Cc1c(NC(=O)c2ccc(C(C)(C)C)cc2)cccc1[N+](=O)[O-]	4.6	12.3	15.0	2.7%	0.0
Cc1cccc(-c2nc(CN3CCCC(C(=O)NC4CCCC4)C3)c(C)o2)c1 (stereo not given)	38.0	-6.6	-82.1*	8.6%	-3.1
Cn1c2c(c3ccccc31)CCN(CCCCN1CCN(c3ccccc3)CC1)C2=O	-78.0*	-21.2	-109.4*	nt	?
CCCCC(=O)NC(c1ccccc1Cl)c1ccc2cccnc2c1O (stereo not given)	-17.4	?	-96.8*	nt	-67.4*
S=C1NCCN1CC1CCN(CCCC2CCCC2)CC1	41.3	1.4	-37.2	nt	1.7
COC(=O)C1=C(CN2CCSCC2)NC(=O)NC1c1cc(C)ccc1C (stereo not given)	-6.9	-1.0	nt	10.9%	-6.0
Clc1cccc(Nc2nnc(-c3ccccc3)c3ccccc23)c1	nt	nt	nt	11.2µM*	nt
COC(=O)c1ccccc1NC1=C/C(=N\S(=O)(=O)c2ccc(C(=O)O)cc2)c2ccccc2C1=O	-1.0	-80.3*	-34.4	nt	?
COc1ccc(C(=O)NC(=S)N(Cc2ccccc2)Cc2ccccc2)cc1	-102.2*	-18.4	-11.4	0.2%	-20.4
CCCc1nnc(SCC(=O)Nc2cc(C)on2)n1CCOC	-0.8	0.3	0.2	nt	9.2
Nc1cccnc1S(=O)(=O)c1cccc(C(F)(F)F)c1	-5.7	5.2	-0.7	nt	1.0
O=C(NCc1nc2ccccc2[nH]1)C1=C[C@@H](c2ccc(Br)cc2)C[C@@H](OCc2ccc(CO)cc2)O1	9.8	-9.5	-97.4*	-21.3%	1.7
CC(C)n1cc(/C=N/NC(=O)COc2cccc3cccnc23)c2ccccc21	-0.5	-1.5	-8.1	-2.1%	-16.5
CCn1c(=O)c(C(C)=O)nc2ccccc21	-5.2	18.6	0.5	-10.4%	-1.5
COc1ccccc1C(=O)Nc1ccnn1C1CCN(CCC(C)c2ccc(C)o2)CC1 (stereo not given)	-104.0*	-9.4	-98.3*	nt	-12.4
CC(=O)Nc1ccc(S(=O)(=O)NCCC(=O)NCCOc2ccccc2)cc1	4.7	2.2	-6.7	nt	4.9
COc1ccc(CNCCC(c2ccccc2)c2ccc3c(c2)OCO3)cc1 (stereo not given)	-23.5	-14.7	-80.5*	1.2%	-12.0
COc1ccc(C[C@H]2CN3C(=NC[C@@H]3C(C)C)N2CCNC(=O)c2ccc(C)c(Br)c2)cc1	-114.5*	nt	-100.4*	-5.5%	4.2
COc1ccc(OCC(=O)NS(=O)(=O)c2ccccc2)cc1	19.6	0.2	9.5	nt	9.0
Clc1ccc(CN2CCCCCC2)cc1	-3.7	-4.6	4.9	nt	-14.2
SMILES	KCNH2 WT inh	CtBP-E1A blk	KCNH2 3.1 block	KDM4E inh	Six1-Eya2 blk
O=C(/C=C/[C@H]1O[C@@H](n2cnc3c(NC(=O)c4ccccc4)ncnc32)[C@H](O)[C@@H]1O)NC1CCCCC1	nt	0.0	nt	nt	-0.1
O=C(CCCc1ccccc1)N1CCN(c2ccc([N+](=O)[O-])cc2)CC1	-12.3	-13.3	-41.8	-1.0%	-20.1
O=C(CNC(=O)c1ccc(Br)o1)NNC(=O)COc1ccccc1Cl	-13.1	-2.3	-4.2	nt	-3.4
C/C=C(\C)C(=O)NCCN1C2=NC[C@H](C(C)C)N2C[C@H]1Cc1ccc(O)cc1	nt	-7.0	-0.9	7.7%	4.3
COc1cccc(NC(=O)CN(C)C(=O)CC(C)c2ccccc2)c1 (stereo not given)	-11.7	-10.8	2.6	nt	-1.0
Cc1ccc(OC(C)C(=O)Nc2ccc(Cl)cn2)c([N+](=O)[O-])n1 (stereo not given)	-4.5	5.5	2.0	nt	4.7
COc1ccc(CNc2nc3nc(C)c(Cl)c(=O)n3[nH]2)cc1	8.4	-1.5	5.6	1.3%	-2.6
C/C(=N\NC(=O)c1ccc(F)cc1)c1ccccn1	-10.1	nt	15.7	nt	-91.8*
Cn1c(SCc2cccc([N+](=O)[O-])c2)nc2ccccc2c1=O	4.1	-1.7	-15.5	nt	-3.7
O=S(=O)(Nc1nccs1)c1ccc(NS(=O)(=O)c2c(F)cc(F)c(Cl)c2F)cc1	-104.7*	-0.3	-3.1	nt	-12.2
O=C1C(NS(=O)(=O)c2cccs2)=C(N2CCN(c3cccc(C(F)(F)F)c3)CC2)C(=O)c2ccccc21	0.2	-79.7*	-8.4	-7.4%	-68.1*
N=c1c(C(=O)NC2CCCCC2)cc2c(=O)n3ccccc3nc2n1CCc1ccccc1	?	-9.1	-78.6*	nt	-17.7
CC(=O)Nc1sc(N)nc1-c1ccccc1	-23.4	4.3	-1.8	-3.6%	6.4
O=C(NCc1ccccn1)c1ccc(=O)oc1	-3.4	-79.3*	-2.8	?	-87.4*
N#CC1=C2SCN(c3ccc(F)cc3)CN2C(=O)CC1c1cccc(F)c1 (stereo not given)	6.2	-5.2	4.4	22.4µM*	0.2
COc1cccc(/C=C/C(=O)Nc2ccc3nc4n(c(=O)c3c2)CCCC4)c1OC	4.2	-78.1*	17.8	6.8%	?
CC1CCc2c(sc3ncnc(SCC(=O)Nc4ccc(C(=O)O)cc4)c23)C1 (stereo not given)	7.3	-6.4	14.0	nt	-0.3
COc1cccc(CNCc2ccc(OC)cc2OC)c1	14.0	-3.4	-3.7	nt	1.4
S=c1[nH]nc(-c2cccnc2)n1/N=C/c1ccc(Br)s1	-19.1	4.9	-99.5*	-21.6%	-3.4
NC1=NC(=O)/C(=C\c2ccco2)S1	8.7	-22.4	12.1	22.4µM*	-28.7
Cc1ccccc1-n1nc(C(=O)O)cc1-c1ccccc1	10.0	5.8	10.4	-8.0%	8.8
O=c1cc(-c2ccccc2Cl)oc2c(NS(=O)(=O)c3ccccc3C(F)(F)F)ccc(O)c12	-4.3	?	-12.6	-23.9%	-3.9
Cc1ccsc1C1NC(=O)c2ccccc2N1 (stereo not given)	1.2	-11.5	0.6	28.2µM*	-3.2
OCCCn1c(C2CCCN2c2nc(-c3ccc(F)cc3)cs2)nc2cc(C(F)(F)F)ccc21 (stereo not given)	-20.8	3.6	-46.9	nt	-0.8
Cc1ccc(S(=O)(=O)N(C)c2ccc(OC(=O)COc3ccccc3)cc2)cc1	-6.1	-17.5	3.6	nt	5.6
SMILES	KCNH2 WT inh	CtBP-E1A blk	KCNH2 3.1 block	KDM4E inh	Six1-Eya2 blk
O=C(NCc1nc2ccccc2[nH]1)C1=C[C@@H](C2CCCCC2)C[C@@H](OCCCCO)O1	10.1	0.8	-74.5*	14.6%	-0.8
Cc1cccc(OCc2nc(C)cc(=O)[nH]2)c1	10.3	0.0	-7.9	0.2%	0.0
Cc1cccc2c1-c1sc(C(=O)NCCCN3CCC(C)CC3)cc1CO2	10.6	14.4	-75.3*	nt	14.7
Cc1cccc(C)c1NC(=O)CN	2.8	7.1	-14.8	-1.6%	-3.4
COC(=O)CCCC1=CC2=CC(=O)C(C)(OC(=O)c3cccs3)C(=O)C2=CN1C1CCCCC1 (stereo not given)	4.1	nt	19.2	?	-1.8
CCc1nc(N2CCCC(C)C2)c2oc3ccccc3c2n1 (stereo not given)	12.5	20.6	2.7	?	14.5
O=C1CSC(=S)N1N=C1CCCCCC1	7.9	-10.3	-29.5	-1.8%	-80.0*
